Bioassay records: PubChem, National Center for Advancing Translational Sciences (NCATS)
Pf growth 96h = Primary qHTS for delayed death inhibitors of the malarial parasite plastid, 96 hour incubation; P. falciparum luciferase reporter growth, 96 h; AID 504834, 2011; Potency, µM (titrated, usually from 28.7 µM), for the others: top-dose activity change, negative = inhibition, most hits filed as inhibitors; hit rate 6.9% among 320,000; further: on the % scale 0 is the no-effect control and ±100 the full control effect
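Delayed-death screen, second-generation endpoint: infected erythrocytes, 2% hematocrit, 0.05% parasitemia final; 96 hours at 37 C, 5% CO2; luciferase detection reagent; luminescence decrease equals reduced growth.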
AmpC inh no detg = qHTS Inhibitors of AmpC Beta-Lactamase (assay without detergent); Potency, µM (top dose mostly 57.1 µM), inactives show at the top dose activity change, negative = inhibition, hits mostly inhibitors; hit rate 0.52% among 330,000; P00811; AID 485341, 2010; AmpC nitrocefin hydrolysis, absorbance 480 nm, 0.0001% Triton;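 further: plate controls were no compound for no effect and no enzyme for full effect; nearly all actives have a fitted effect of over 20% in size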
Target sequence (P00811 whole entry, looked up): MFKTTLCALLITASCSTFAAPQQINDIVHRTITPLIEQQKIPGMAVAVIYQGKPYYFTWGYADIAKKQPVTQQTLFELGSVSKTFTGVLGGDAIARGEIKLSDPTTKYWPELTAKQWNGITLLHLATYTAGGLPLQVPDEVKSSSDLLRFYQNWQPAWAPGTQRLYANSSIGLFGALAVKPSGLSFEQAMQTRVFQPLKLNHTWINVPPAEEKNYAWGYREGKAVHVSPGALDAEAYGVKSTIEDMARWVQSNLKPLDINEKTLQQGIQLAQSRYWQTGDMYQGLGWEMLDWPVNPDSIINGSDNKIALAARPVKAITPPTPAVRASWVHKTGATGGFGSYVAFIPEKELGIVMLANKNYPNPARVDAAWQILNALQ
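20 mM phosphate pH 7.0 + 0.01% (detergent screen) or 0.0001% Triton X-100; 5.3 nM AmpC reagent; cpd preinc 15 min RT; nitrocefin (800 uM stock) to start; A480 q20 s × 4 min; Activity was normalised to no-enzyme and no-compound control wells.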
Pf growth 48h = Primary qHTS for delayed death inhibitors of the malarial parasite plastid, 48 hour incubation; hit rate 5.9% among 310,000; P. falciparum luciferase growth in erythrocytes, 48 h; Potency, µM (doses to about 28.7 µM), for the others: at the top dose activity change, negative = inhibition, actives largely listed as inhibitors; further: on the % scale 0 is the no-effect control and ±100 the full control effect
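Read-out is firefly luciferase luminescence from an integrated reporter in P. falciparum, so falling signal marks reduced parasite growth. Infected erythrocytes were at 2% hematocrit and 0.1% parasitemia (final) in Albumax-supplemented RPMI 1640.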
Sm TGR inh = qHTS Assay for the Inhibitors of Schistosoma Mansoni Peroxiredoxins; purified TGR, DTNB reduction, TNB absorbance 405 nm; Potency, µM (doses to about 114 µM), inactives show at the top dose activity change, negative = inhibition, usual class: inhibitors; hit rate 3% among 360,000; AID 485364, 2010; further: on the % scale 0 is the no-effect control and ±100 the full control effect; nearly all actives have a fitted effect of over 60% in size
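TGR 20 nM + NADPH 100 uM (dispensed conc.), cpd preinc 15 min RT; start with NADPH (500 uM addition) then DTNB (15 mM addition). Kinetic TNB absorbance, 405 nm filter. Four-parameter Hill fit across titration.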
SARS PLP yeast = qHTS of Yeast-based Assay for SARS-CoV PLP. S. cerevisiae expressing SARS-CoV PLpro, growth rescue. hit rate 0.19% among 330,000. Potency, µM (highest dose often 32.9 µM), for the others: at the highest dose activity, positive = growth rescue, actives largely listed as activators; calls by dose curve; further: 0% is about no effect; nearly all actives have a fitted effect of over 55% in size
AmpC detergent = qHTS Inhibitors of AmpC Beta-Lactamase (assay with detergent). P00811. AmpC hydrolysis of nitrocefin, absorbance 480 nm, 0.01% Triton. Potency, µM (series often up to 114 µM), for inactives: at the top dose activity change, negative = inhibition, most hits filed as inhibitors. hit rate 0.041% among 370,000;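 further: 0% = no-compound wells and -100% = no-enzyme wells; nearly all actives have a fitted effect of over 25% in size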
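AmpC (5.3 nM in the dispensed reagent) in 20 mM phosphate pH 7.0 with 0.01% (detergent screen) or 0.0001% Triton X-100 was preincubated with compounds for 15 min at room temperature. Nitrocefin was then added from an 800 uM solution, and hydrolysis was followed at 480 nm.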
* = called active by the depositor; u = inconclusive; x = no result shown; [ ] = dose if it differs, or a comment. Hits are enriched below; roughly 12% of the tested compounds scored in any of these assays. Unless noted, the call rests on the fitted dose curve; in most records, active means well fitted curve in the direction sought with a large enough effect; inconclusive means small, poorly fitted or top-dose-only effect, or another doubt; inactive means no such curve, though single readings can be large; an effect the other way counts as inactive or inconclusive. Potency means the concentration at half of the fitted maximal effect.

SMILES | Pf growth 96h | AmpC inh no detg | Pf growth 48h | Sm TGR inh | SARS PLP yeast | AmpC detergent
CC(=O)Nc1ccc(NC(=O)CCc2nc3cccnc3n2Cc2cccs2)cc1 | x | x | x | -16.7% | x | 0.2%
Cc1ccccc1C(=O)NCCc1nnc(SCC(=O)Nc2nc(-c3ccccc3)cs2)n1C | 13.1µM* | 0.0% | -3.5% | -12.6% | -2.9% | 0.1%
CCOC(=O)c1ccc(N=Cc2nc(-c3ccccc3)oc2OC(C)=O)cc1 | 15.8% | -14.4% | x | u | 1.3% | u
O=C(Cn1ncn2c(cc3ccccc32)c1=O)NCCc1cccs1 | 14.9% | -14.0% | 14.6% | -11.0% | -1.5% | -2.7%
CC(C)(C)C1CCc2sc(-c3nnc(CCl)o3)cc2C1 (stereo not drawn) | u | -24.1%[11.4 µM] | 13.1µM* | u | 4.1% | -9.8%
COc1ccc(CCCc2nnc(SCC(=O)Nc3cccc(F)c3C)o2)cc1 | x | x | x | 6.2% | x | -12.4%
CCS(=O)(=O)c1nc(S(=O)(=O)c2ccc(Cl)cc2)c(N2CCN(C)CC2)s1 | -1.3% | 78.0% | u | -4.6% | 4.2% | 0.2%
CC1=CC(=O)N(c2cccc(C(F)(F)F)c2)C1c1ccc(Cl)cc1 (stereo not drawn) | u | 9.4% | 8.28µM* | -10.9% | -18.1% | u
O=C(O)c1ccc2c(c1)C(=O)/C(=C/c1ccccc1)C2=O | -27.4% | -8.2% | -13.6% | -10.4% | 5.0% | -13.5%
COC(=O)c1cc2sc(Cl)cc2n1CC(=O)N1CCCc2ccccc21 | 20.6% | -8.0% | 10.4µM* | -8.2% | -2.0% | u
COc1cccc(NC(=O)c2ccc(CN3CCc4ccccc4C3)cc2)c1 | u | -17.1% | u | -19.6% | 0.1% | u
CCCCCC(=O)N1CCN(CCN=CC2=C(O)CC(c3ccc(OC)c(OC)c3)CC2=O)CC1 (stereo not drawn) | x | 28.4% | 8.7% | u | 8.2% | -1.2%
O=C(CNC(=O)c1cccc(F)c1)N/N=C/c1cccs1 | -19.2% | -15.9% | 42.5% | 7.5% | -1.5% | 0.3%
Cn1cnc([N+](=O)[O-])c1Oc1ccc2ccccc2c1 | -26.1% | -5.5% | -4.4% | 14.1µM* | 18.0% | -0.5%
CC(C)Cc1nc2sc3c(c2c(=O)n1N)CC(C)(C)OC3 | -2.8% | -11.0% | 27.7% | -3.8% | -0.2% | 1.7%
O=C(c1cc(-c2cccs2)nn1-c1ccccc1)N1CCN(S(=O)(=O)c2ccccc2)CC1 | 4.15µM* | -22.2% | 10.4µM* | 5.6% | -1.9% | 2.4%
Cc1cccc(-c2nc(-c3ccncc3)no2)c1 | 10.4µM* | 19.7% | 197.7% | 5.9% | -9.6% | -1.4%
COc1cc(NC(=O)CCS(=O)(=O)c2nc(-c3cccs3)cc(C(F)(F)F)n2)cc(OC)c1OC | 0.0% | -18.9% | u | u | -4.6% | -9.5%
CCN(CC)c1ccc(/C=N/N=C(c2ccccc2)c2ccccc2)c(O)c1 | u | -44.1% | u | -10.0% | 9.0% | 0.9%
Cc1ccc(C(=O)c2no[n+]([O-])c2C(=O)c2ccc(C)cc2)cc1 | 1.9% | -52.3% | 0.0% | 0.0% | -139.1% | u
COc1cc(CN2CC(=O)N(c3ccc(C)c(Cl)c3)C2=S)cc(OC)c1OC | -1.0% | 69.6% | 2.08µM* | 1.1% | -4.3% | -4.8%
O=S(=O)(O)c1cccc(N=Nc2c(O)ccc3ccccc23)c1 | 10.4µM* | -21.7% | u | 20µM* | -0.6% | -7.9%
Cc1c(C(N)=O)nnn1-c1ccc(Br)cc1 | x | x | x | -0.9% | x | 22.2%
CC(=O)Nc1cc2c(cc1NC(=O)Cn1nc(-c3ccc4c(c3)OCCO4)ccc1=O)OCCO2 | 9.28µM* | 29.8% | x | -17.7% | 7.7% | -13.3%
CCOc1ccc(/C=N/n2c(C)nnc2C)cc1OC | -6.3% | -1.7% | 7.6% | 10.1% | 1.7% | -2.0%
SMILES | Pf growth 96h | AmpC inh no detg | Pf growth 48h | Sm TGR inh | SARS PLP yeast | AmpC detergent
CC1(C(=O)N2CCC(CC3CC(c4ccc(Cl)cc4)=NO3)(C(=O)NCC3CCCCC3)CC2)CC1 (stereo not drawn) | 1.47µM* | 141.1% | u | -0.7% | 9.1% | -13.7%
Cc1ccc(CNC(=O)C(c2ccccc2)c2ccccc2)cc1 | -20.3% | -24.2% | -18.9% | -3.3% | 1.9% | 0.6%
CCOC(=O)c1c(CN2CCCCC2)n(C)c2cc(Br)c(O)c(CN(C)C)c12 | 11.7µM* | -2.1% | x | -21.1% | -7.0% | -16.0%
O=c1cc(-c2ccc(F)cc2)nc(SCc2nc(-c3cccc(C(F)(F)F)c3)no2)[nH]1 | x | x | x | 0.6% | x | 19.5%
Cc1ccc(-c2ccc(/C=N/NC(=O)Cc3nnc(N)s3)o2)cc1Cl | -5.6% | -26.2% | 16.7% | 4.5% | 0.9% | -9.8%
CCOc1ccc(CCNC(=O)c2nn(C)c3c2CSc2ccc(C)cc2-3)cc1OCC | x | x | x | 11.4% | x | 3.9%
CCC(C(=O)Nc1cc(-c2cn3cccnc3n2)ccc1C)c1ccccc1 (stereo not drawn) | x | x | x | 3.2% | x | 3.1%
CC(Oc1ccc(Cl)cc1Cl)C(=O)NNC(=O)c1ccncc1 (stereo not drawn) | 24.3% | -17.9% | 2.2% | -9.5% | 2.0% | -12.9%
Cn1c(C(C#N)C2=C(Cl)C(=O)N(c3ccccc3)C2=O)nc2ccccc21 (stereo not drawn) | -1.8% | -19.4% | u | 44.7µM* | -14.9% | u
